Results as given in the supplement of paper PMC9694430.

Columns and labels:
Assay in all cases: thermal shift delta Tm vs DMSO control; higher = stronger stabilization (binding)
Settings in all cases: 12.5 µM; protein concentration 2 µM
LOC_OS01G01410-cb001 = tested on: LOC_OS01G01410-cb001
Outline: (§1)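 The melting temperature shift given here is a triplicate mean, measured against protein that received only DMSO. Melting temperatures came from Boltzmann fits of differential scanning fluorimetry data on E. coli-expressed, purified rice kinase domain constructs. Each 19.5 μl well contained 2 μM kinase, 100 mM potassium phosphate pH 7.5, 150 mM NaCl, 10% glycerol, 5 × SYPRO Orange and compound in DMSO. Plates were scanned from 25°C to 95°C at 0.05°C/s.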

LOC_OS01G02750-cb003 = tested on: LOC_OS01G02750-cb003
Outline: as §1

LOC_OS01G10900-cb004 = tested on: LOC_OS01G10900-cb004
Outline: as §1

LOC_OS01G13800-cb001 = tested on: LOC_OS01G13800-cb001
Outline: as §1

LOC_OS01G14860-cb001 = tested on: LOC_OS01G14860-cb001
Outline: as §1

LOC_OS01G21960-cb002 = tested on: LOC_OS01G21960-cb002
Outline: as §1

LOC_OS01G39600-cb002 = tested on: LOC_OS01G39600-cb002
Outline: as §1

LOC_OS01G48390-cb002 = tested on: LOC_OS01G48390-cb002
Outline: as §1

LOC_OS01G51400-cb002 = tested on: LOC_OS01G51400-cb002
Outline: as §1

LOC_OS01G52050-cb004 = tested on: T1, LOC_OS01G52050-cb004
T1 sequence (whole entry): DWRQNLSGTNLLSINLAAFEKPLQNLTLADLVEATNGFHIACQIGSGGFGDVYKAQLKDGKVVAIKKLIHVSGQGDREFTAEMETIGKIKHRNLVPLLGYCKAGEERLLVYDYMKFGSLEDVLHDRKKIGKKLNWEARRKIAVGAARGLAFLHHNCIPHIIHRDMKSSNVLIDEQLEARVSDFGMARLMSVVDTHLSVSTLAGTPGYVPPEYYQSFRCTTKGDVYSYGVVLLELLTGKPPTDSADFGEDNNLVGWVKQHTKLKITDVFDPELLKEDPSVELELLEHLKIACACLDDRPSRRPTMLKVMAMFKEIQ
Outline: as §1

Compound	thermal shift delta Tm (LOC_OS01G01410-cb001) [°C]	thermal shift delta Tm (LOC_OS01G02750-cb003) [°C]	thermal shift delta Tm (LOC_OS01G10900-cb004) [°C]	thermal shift delta Tm (LOC_OS01G13800-cb001) [°C]	thermal shift delta Tm (LOC_OS01G14860-cb001) [°C]	thermal shift delta Tm (LOC_OS01G21960-cb002) [°C]	thermal shift delta Tm (LOC_OS01G39600-cb002) [°C]	thermal shift delta Tm (LOC_OS01G48390-cb002) [°C]	thermal shift delta Tm (LOC_OS01G51400-cb002) [°C]	thermal shift delta Tm (LOC_OS01G52050-cb004) [°C]
C[C@@H](NC(=O)c1ncnc(N)c1Cl)c1ncc(C(=O)Nc2cc(C(F)(F)F)c(Cl)cn2)s1	1.26	1.15	2.82	-0.27	0.84	0.73	-1.6	2.52	0.56	0.43
Cc1ccc(S(=O)(=O)/C=C/C#N)cc1	-0.23	-1.35	-0.53	-0.18	-0.19	0.75	-1.97	2.88	0.21	-1.44
Cn1c(=O)c(F)c(Nc2ccc(I)cc2F)c2c(=O)n(C[C@@H](O)CO)cnc21	0.56	-0.22	0.49	0.43	0.33	0.97	0.25	0.55	0.57	0.27
CN(C)C/C=C/C(=O)Nc1cc2c(Nc3ccc(F)c(Cl)c3)ncnc2cc1O[C@H]1CCOC1 [Afatinib (BIBW2992) Dimaleate]	0.1	2.11	5.05	0.72	3.86	1.14	1.17	2.48	0.14	1.67
CCCCCCCCCCCCCCCCOP(=O)([O-])OCC[N+](C)(C)C [Miltefosine]	-6.86	-17.5	-2.68	-7.38	-3.1	-5.94	-5.77	-3.18	-3.78	-6.22
COc1cc(Nc2c(C#N)cnc3cc(OCCCN4CCN(C)CC4)c(OC)cc23)c(Cl)cc1Cl [Bosutinib (SKI-606)]	0.89	0.44	-0.3	0.52	0.06	-0.08	-0.04	0.05	-0.09	0.17
Cc1cc(Nc2cc(N3CCN(C)CC3)nc(Sc3ccc(NC(=O)C4CC4)cc3)n2)n[nH]1 [Tozasertib (VX-680, MK-0457)]	6.12	6.08	2.83	0.07	1.86	1.49	10.2	3.05	0.88	1.66
O=C(Nc1ccc(OC(F)(F)F)cc1)c1sccc1NCc1ccnc2ccccc12	1.17	2.66	0.51	0.57	0.78	0.12	1.45	1	0.94	3.68
COc1cc2nccc(Oc3ccc(NC(=O)C4(C(=O)Nc5ccc(F)cc5)CC4)cc3)c2cc1OC	1.63	0.81	0.73	0.78	1.07	0.93	1.5	6.38	0.3	2.44
N#Cc1ccc(-c2c(-c3ncn[nH]3)sc(N3CCOCC3)c2C#N)c(F)c1	0.3	0.97	4.91	0.46	0.41	1.16	0.28	0.62	0.12	0.29
O=C1NCCc2[nH]c(-c3ccncc3)cc21	0.69	-0.36	0.12	0.78	5.61	2.12	-0.24	0.48	0.19	1.31
C=CC(=O)Nc1ccc2ncnc(Nc3cccc(Br)c3)c2c1	0.7	-0.16	-0.13	-0.18	0.1	0.15	-12.2	0.59	0.29	0
COCCOc1ccc2c(c1)ncn2-c1ccc2cccc(N3CCC(N)CC3)c2n1	0.39	7.25	1.08	-0.56	1.89	3.75	2.09	0.21	-0.08	10.9
N#Cc1cccc(-c2c[nH]c3ncnc(N4CCOCC4)c23)c1	0.72	2.58	0.72	0.32	1.47	1	1.94	0.73	0.58	1.08
Cc1ccc(-n2nc(C(C)(C)C)cc2NC(=O)Nc2ccc(OCCN3CCOCC3)c3ccccc23)cc1 [Doramapimod (BIRB 796)]	0.6	0.28	0.4	0.47	1.26	0.35	0.04	0.73	0.2	1.1
COc1ccc(Cl)c(Nc2nc3ccccc3nc2NS(=O)(=O)c2cccc(NC(=O)C(C)(C)N)c2)c1 [Pilaralisib (XL147)]	1.63	2.16	0.29	1.9	1.53	0.73	2.65	1.05	1.3	4.64
FC(F)(F)c1ccc(CNc2ccc(Cc3c[nH]c4ncc(Cl)cc34)cn2)cn1 [Pexidartinib (PLX3397)]	1.9	3.35	3.09	0.85	1.22	2.07	2.41	6.28	0.37	10.2
COc1cc2ccc(=O)oc2cc1O [Scopoletin]	-0.07	0.35	0.25	-0.08	0.39	0.11	-0.27	-0.08	0.18	0.81
CCN(CC)CCNC(=O)c1c(C)[nH]c(/C=C2\C(=O)Nc3ccc(F)cc32)c1C [Sunitinib]	3.95	1.72	0.25	-0.3	1.43	2.21	2.9	1.72	0.22	7.91
CC(C)NC(=O)C1CCC(n2c(NC(=O)c3ccc(F)cc3)nc3ccc(CN4CCC(C(C)(C)O)CC4)cc32)CC1 (stereo not given) [Belizatinib (TSR-011)]	0.68	3.65	1.75	-0.36	0.58	1.84	2.02	2.61	0.56	4.45
C1=N/C2=N/c3ccc(OCCN4CCCC4)c(c3)COC/C=C/COCc3cccc(c3)C(=C1)N2 [Pacritinib (SB1518)]	2.82	2.89	2.75	-0.21	4.13	2.75	4.09	2.71	0.34	8.62
COc1cc(OC)c(C=C2C(=O)Nc3ccccc32)c(OC)c1	0.16	0.24	1.24	0.46	0.32	0.88	0.01	0.22	0.14	-0.14
Clc1ccc(Nc2nnc(Cc3ccncc3)c3ccccc23)cc1 [Vatalanib (PTK787) 2HCl]	0.99	0.12	-0.92	0.36	0.31	0.21	0.01	0.44	-0.2	0.04
Cc1cc(NC(=O)c2cccc(NC(=O)/C=C/CN(C)C)c2)ccc1Nc1nccc(-c2cccnc2)n1	1.77	1.69	4.22	0.46	1.25	1.6	6.45	1.99	0.73	0.75
Nc1nccc(Oc2ccc3c(C(=O)Nc4cccc(C(F)(F)F)c4)cccc3c2)n1	0.89	1.42	0.88	1.39	3.82	1.43	0.93	1.13	0.12	1.04
Cc1ccc(NC(=O)c2cccc(N(C)C)c2)cc1NC(=O)c1ccc(O)cc1	0.45	0.15	0.12	0.36	0.44	0.92	-0.01	0.9	0.37	0.36
O=C(c1ccc(/C=C/c2n[nH]c3ccccc23)cc1)N1CCNCC1	5.18	3.06	1.43	-0.18	1.8	2.42	5.76	5.36	1.16	7.26
